Inconclusive results are not listed. The source made the active and inactive calls. Calls follow the shape of the dose curve; as a rule, active = well fitted cell-killing curve with a large enough effect; inconclusive = small, poorly fitted or top-dose-only effect, or effect the other way; inactive = no such curve, though single readings can be large or run the other way.
How the values were obtained:
[1] = Quantitative High-Throughput drug screen in 47 multiple myeloma cell lines against the NCATS MIPE library collection: MM1R_ATCC cell viability assay (AID 1918981); also: nearly all actives have a fitted effect of over 35% in size; also: potency is read from the fitted curve at half-maximal effect
Procedure, shortened: (§1)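 Myeloma cells (500/well) treated with MIPE 4.0 compounds for 48 h at 37 °C, 5% CO2. Viability read as ATP via CellTiter-Glo luminescence after 5 min at RT; DMSO-only wells = 100%, media-only = 0% viability.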

[2] = Quantitative High-Throughput drug screen in 47 multiple myeloma cell lines against the NCATS MIPE library collection: KMS28PE_JCRB cell viability assay (AID 1918983); also: nearly all actives have a fitted effect of over 35% in size; also: potency is read from the fitted curve at half-maximal effect
Procedure, shortened: as §1

[3] = Quantitative High-Throughput drug screen in 47 multiple myeloma cell lines against the NCATS MIPE library collection: KMS34_JCRB cell viability assay (AID 1918985); also: nearly all actives have a fitted effect of over 40% in size
Procedure, shortened: as §1

[4] = Quantitative High-Throughput drug screen in 47 multiple myeloma cell lines against the NCATS MIPE library collection: XG1_PLB cell viability assay (AID 1919866); also: nearly all actives have a fitted effect of over 35% in size; also: potency is read from the fitted curve at half-maximal effect
Procedure, shortened: as §1

[5] = Quantitative High-Throughput drug screen in 47 multiple myeloma cell lines against the NCATS MIPE library collection: VP6_DJ cell viability assay (AID 1919867); also: nearly all actives have a fitted effect of over 40% in size; also: potency is read from the fitted curve at half-maximal effect
Procedure, shortened: as §1

[6] = Quantitative High-Throughput drug screen in 47 multiple myeloma cell lines against the NCATS MIPE library collection: UTMC2_PLB cell viability assay (AID 1919868); conditions: CellTiter-Glo ATP luminescence, 48 h; viability (% of DMSO control): at 45.8 µM (top of the series); also: nearly all actives have a fitted effect of over 55% in size; also: potency is read from the fitted curve at half-maximal effect
Procedure, shortened: as §1

[7] = Quantitative High-Throughput drug screen in 47 multiple myeloma cell lines against the NCATS MIPE library collection: PE2_PLB cell viability assay (AID 1919869); also: nearly all actives have a fitted effect of over 35% in size; also: potency is read from the fitted curve at half-maximal effect
Procedure, shortened: as §1

[8] = Quantitative High-Throughput drug screen in 47 multiple myeloma cell lines against the NCATS MIPE library collection: RPMI8226_ATCC cell viability assay (AID 1919871); also: nearly all actives have a fitted effect of over 30% in size; also: potency is read from the fitted curve at half-maximal effect
Procedure, shortened: as §1

[9] = Quantitative High-Throughput drug screen in 47 multiple myeloma cell lines against the NCATS MIPE library collection: OPM2_DSMZ cell viability assay (AID 1919872); also: nearly all actives have a fitted effect of over 30% in size; also: potency is read from the fitted curve at half-maximal effect
Procedure, shortened: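 Myeloma cells (500 per well) were exposed to MIPE 4.0 compounds by pin transfer and incubated 48 hours at 37C, 5% CO2. Viability was read as ATP by CellTiter-Glo luminescence, normalised to DMSO (100%) and media-only (0%) wells.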

[10] = Quantitative High-Throughput drug screen in 47 multiple myeloma cell lines against the NCATS MIPE library collection: KMS11_JCRBsus cell viability assay (AID 1919873); also: nearly all actives have a fitted effect of over 50% in size; also: potency is read from the fitted curve at half-maximal effect
Procedure, shortened: as §1

[11] = Quantitative High-Throughput drug screen in 47 multiple myeloma cell lines against the NCATS MIPE library collection: KMS28BM_JCRB cell viability assay (AID 1919874); also: nearly all actives have a fitted effect of over 35% in size; also: potency is read from the fitted curve at half-maximal effect
Procedure, shortened: as §1

[12] = Quantitative High-Throughput drug screen in 47 multiple myeloma cell lines against the NCATS MIPE library collection: OCIMY7_PLB cell viability assay (AID 1918987); conditions: OCI-MY7 myeloma viability, CellTiter-Glo ATP, 48 h; viability (% of DMSO): at 45.8 µM (top of the series); also: nearly all actives have a fitted effect of over 65% in size; also: potency is read from the fitted curve at half-maximal effect
Procedure, shortened: as §1

[13] = Quantitative High-Throughput drug screen in 47 multiple myeloma cell lines against the NCATS MIPE library collection: OCIMY5_PLB cell viability assay (AID 1918988); also: potency is read from the fitted curve at half-maximal effect; nearly all actives have a fitted effect of over 65% in size
Procedure, shortened: as §1

[14] = Quantitative High-Throughput drug screen in 47 multiple myeloma cell lines against the NCATS MIPE library collection: OPM1_PLB cell viability assay (AID 1918989); also: nearly all actives have a fitted effect of over 40% in size; also: potency is read from the fitted curve at half-maximal effect
Procedure, shortened: as §1

[15] = Quantitative High-Throughput drug screen in 47 multiple myeloma cell lines against the NCATS MIPE library collection: U266_ATCC cell viability assay (AID 1919864); also: nearly all actives have a fitted effect of over 35% in size; also: potency is read from the fitted curve at half-maximal effect
Procedure, shortened: as §1

[16] = Quantitative High-Throughput drug screen in 47 multiple myeloma cell lines against the NCATS MIPE library collection: PCM6_Riken cell viability assay (AID 1919870); also: nearly all actives have a fitted effect of over 30% in size; also: potency is read from the fitted curve at half-maximal effect
Procedure, shortened: as §1

[17] = Quantitative High-Throughput drug screen in 47 multiple myeloma cell lines against the NCATS MIPE library collection: SKMM1_PLB cell viability assay (AID 1919863); conditions: SKMM1 myeloma viability, CellTiter-Glo ATP, 48 h; viability: stronger effect = lower value; also: nearly all actives have a fitted effect of over 35% in size; also: potency is read from the fitted curve at half-maximal effect
Procedure, shortened: as §1

[18] = Quantitative High-Throughput drug screen in 47 multiple myeloma cell lines against the NCATS MIPE library collection: L363_DSMZ cell viability assay (AID 1918984); also: nearly all actives have a fitted effect of over 40% in size; also: potency is read from the fitted curve at half-maximal effect
Procedure, shortened: as §1

[19] = Quantitative High-Throughput drug screen in 47 multiple myeloma cell lines against the NCATS MIPE library collection: XG6_PLB cell viability assay (AID 1919865); also: nearly all actives have a fitted effect of over 40% in size; also: potency is read from the fitted curve at half-maximal effect
Procedure, shortened: as §1

[20] = Quantitative High-Throughput drug screen in 47 multiple myeloma cell lines against the NCATS MIPE library collection: LP1_DSMZ cell viability assay (AID 1918982); also: nearly all actives have a fitted effect of over 35% in size; also: potency is read from the fitted curve at half-maximal effect
Procedure, shortened: as §1

Cc1cn([C@@H]2O[C@H](CO)[C@@H](O)[C@H]2F)c(=O)[nH]c1=O
inactive: Potency [1] | Potency [2] | Potency [3] | Potency [4] | Potency [6] | Potency [7] | Potency [8] | Potency [9] | Potency [10] | Potency [11]
active: Potency [5] 14.8 µM

COC(=O)C1C2CC3c4[nH]c5cc(OC)ccc5c4CCN3CC2CC(OC(=O)c2cc(OC)c(OC)c(OC)c2)C1OC (stereo not given)
inactive: Potency [9]
active: Potency [1] 13.2 µM | Potency [2] 14.8 µM | Potency [12] 16.6 µM | Potency [13] 16.6 µM | Potency [14] 23.5 µM | Potency [15] 23.5 µM | Potency [7] 14.8 µM | Potency [16] 16.6 µM | Potency [8] 16.6 µM | Potency [10] 29.6 µM | Potency [11] 20.9 µM

CC(=O)OCC(=O)[C@@]12N=C(C)O[C@H]1C[C@H]1[C@@H]3CCC4=CC(=O)C=C[C@]4(C)[C@@H]3[C@@H](O)C[C@@]12C
inactive: Potency [1] | Potency [2] | Potency [3] | Potency [14] | viability [17] 135% | Potency [7] | Potency [11]
active: Potency [4] 16.6 µM | Potency [16] 11.8 µM | Potency [8] 0.469 µM | Potency [10] 0.935 µM

CN1CCCN(C(=O)c2cccc(-c3ccc(C=C4C(=O)Nc5ccc(Cl)cc54)o3)c2)CC1
active: Potency [1] 5.9 µM | Potency [18] 6.62 µM | Potency [12] 10.5 µM | Potency [13] 9.35 µM | Potency [14] 23.5 µM | Potency [17] 14.8 µM | Potency [15] 18.7 µM | Potency [19] 7.43 µM | Potency [4] 11.8 µM | Potency [5] 18.7 µM | Potency [6] 0.935 µM | Potency [7] 23.5 µM | Potency [16] 9.35 µM | Potency [8] 23.5 µM | Potency [9] 23.5 µM | Potency [10] 9.35 µM

Nc1ccn(C[C@@H](CO)OCP(=O)(O)O)c(=O)n1
inactive: Potency [20] | Potency [2] | Potency [3] | Potency [15] | Potency [19] | Potency [5] | Potency [8] | Potency [11]

c1cc(CN2CCCNCCNCCCNCC2)ccc1CN1CCCNCCNCCCNCC1
inactive: Potency [2] | Potency [18] | viability [17] 136% | Potency [4] | Potency [5] | Potency [7] | Potency [8] | Potency [10] | Potency [11]

C=C1CCC2[C@](C)(CO)C(O)CC[C@]2(C)C1CC=C1C(=O)OCC1O (stereo not given in full)
active: Potency [13] 42.9 µM | Potency [8] 0.0171 µM
inactive: Potency [20] | Potency [14] | Potency [15] | Potency [19] | Potency [5] | Potency [7] | Potency [16] | Potency [9] | Potency [10] | Potency [11]

O=C(O)[C@H](CC(=O)N1C[C@@H]2CCCC[C@H]2C1)Cc1ccccc1
inactive: Potency [20] | Potency [14] | Potency [15] | Potency [6] | Potency [7] | Potency [16] | Potency [9] | Potency [10] | Potency [11]

N=c1ccn2c(n1)O[C@H]1[C@@H](O)[C@@H](CO)O[C@H]12
active: Potency [12] 0.332 µM | Potency [17] 0.148 µM | Potency [15] 18.7 µM | Potency [5] 18.7 µM | Potency [6] 14.8 µM | Potency [10] 0.469 µM
inactive: Potency [20] | Potency [2] | Potency [7] | Potency [8] | Potency [9]

O=c1[nH]c(=O)n([C@H]2C[C@@H](O)[C@@H](CO)O2)cc1F
active: Potency [20] 10.5 µM | Potency [2] 20.9 µM | Potency [12] 0.59 µM | Potency [14] 0.0296 µM | Potency [15] 23.5 µM | Potency [4] 9.35 µM | Potency [5] 18.7 µM | Potency [6] 10.5 µM | Potency [7] 14.8 µM | Potency [16] 14.8 µM | Potency [10] 0.526 µM

CCc1cc(C(C)=NOCc2ccc(C3CCCCC3)c(C(F)(F)F)c2)ccc1CN1CC(C(=O)O)C1
inactive: Potency [15] | Potency [10]
active: Potency [12] 16.6 µM | Potency [14] 18.7 µM | Potency [17] 18.7 µM | Potency [5] 11.8 µM | Potency [16] 11.8 µM

CON=C(C(=O)N[C@@H]1C(=O)N2C(C(=O)O)=C(CSC(=O)c3ccco3)CS[C@H]12)c1csc(N)n1
inactive: Potency [20] | Potency [2] | Potency [12] | Potency [14] | viability [17] 134% | Potency [4] | Potency [5] | Potency [7] | Potency [9] | Potency [10] | Potency [11]

FC(F)(F)c1ccc(Nc2nc3ccc(Oc4ccnc(-c5ncc(C(F)(F)F)[nH]5)c4)cc3[nH]2)cc1
active: Potency [18] 18.7 µM | Potency [14] 20.9 µM | Potency [15] 13.2 µM | Potency [19] 16.6 µM | Potency [7] 26.4 µM | Potency [16] 18.7 µM | Potency [8] 26.4 µM

CC(Cc1ccc(O)c(O)c1)(NN)C(=O)O (stereo not given)
inactive: Potency [18] | Potency [19] | Potency [4] | Potency [6] | Potency [7] | Potency [11]
active: Potency [17] 16.6 µM | Potency [10] 26.4 µM

CCCCCCCCCCCC(CC1OC(=O)C1CCCCCC)OC(=O)C(CC(C)C)NC=O (stereo not given)
active: Potency [2] 26.4 µM | Potency [13] 18.7 µM | Potency [17] 16.6 µM | Potency [5] 7.43 µM | Potency [16] 4.69 µM | Potency [8] 18.7 µM
inactive: Potency [18] | Potency [3] | Potency [14] | Potency [7] | Potency [10]

Cc1ccc(-n2[nH]c(C)c(N=Nc3cccc(-c4cccc(C(=O)O)c4)c3O)c2=O)cc1C
active: Potency [20] 16.6 µM | Potency [13] 26.4 µM | Potency [15] 20.9 µM | Potency [7] 26.4 µM | Potency [10] 23.5 µM
inactive: Potency [18]
